# Values quoted from earlier work as cited in PubChem BioAssay AID977611.
# Among all 3,900 compounds or so, about 3,900 (100%) were called active. No cut-off is given here; in the data, nearly all actives have Kd up to about 4200 µM. The set was probably picked from earlier hits. Some of the results follow. Where a SMILES comes first, the peptide text is derived from it. Non-standard residues stand in square brackets, D forms with d. Square brackets hold non-standard residues; d marks the D form. Residues, ends and D or L forms follow the SMILES beside them. Peptide text beside a SMILES is read from it. [ ]: non-standard residue; d: D form. *: point of attachment. X1 = O=C(O)c1cc(NC(=S)*)ccc1-c1c2ccc(=O)cc-2oc2cc(O)ccc12; Phe(3,4-Cl2) = N[C@@H](Cc1ccc(Cl)c(Cl)c1)C(=O)O; Orn(CH(NH2)2) = NC(N)NCCC[C@H](N)C(=O)O; Cha = N[C@@H](CC1CCCCC1)C(=O)O; Ahx = NCCCCCC(=O)O
# Assay: PubChem AID 977611
# Details: PDB protein-ligand complexes, literature Kd
compound,measurement,setting,value
O=C(c1ccc(O)cc1O)n1cc2ccccc2c1,Kd,PDB entry 4mp7,1830 nM (active)
O=S(=O)(c1ccc(O)cc1O)n1cc2ccccc2c1,Kd,PDB entry 4mpc,711 nM (active)
CSCC[C@H](NC(=O)[C@H](CC(C)C)NC(=O)[C@H](Cc1ccccc1)NC(=O)[C@H](CC(=O)O)NC(=O)[C@H](Cc1ccc(O)cc1)NC(=O)[C@H](Cc1c[nH]c2ccccc12)NC(=O)[C@@H](NC(=O)[C@@H](NC(=O)[C@H](CCCNC(N)N)NC(=O)[C@@H](N)CO)C(C)C)[C@@H](C)O)C(=O)N[C@@H](CCC(=O)O)C(=O)N[C@@H](CC(=O)O)C(=O)O (H-S[Orn(CH(NH2)2)]VTWYDFLMED-OH),Kd,"protein: Guanine nucleotide-binding protein G, PDB entry 1y3a",3900 nM (active)
"CC(C)C[C@H](NC(=O)[C@H](C)NC(=O)[C@H](Cc1ccc(Cl)c(Cl)c1)NC(=O)[C@H](Cc1c[nH]c2ccccc12)NC(=O)[C@H](CCC(=O)O)NC(=O)[C@H](CCC(=O)O)NC(=O)[C@H](CC(C)C)NC(=O)[C@H](CC(=O)O)NC(=O)[C@H](CC(=O)O)NC(=O)[C@H](C)NC(=O)[C@@H](NC(=O)[C@H](Cc1ccccc1)NC(=O)[C@H](CC(=O)O)NC(=O)CCCCCNC(=S)Nc1ccc(-c2c3ccc(=O)cc-3oc3cc(O)ccc23)c(C(=O)O)c1)[C@@H](C)O)C(N)=O ({X1-Ahx}-DFTADDLEEW[Phe(3,4-Cl2)]AL-NH2)",Kd,"protein: Replication protein A 70 kDa DNA-binding subunit, PDB entry 4nb3",22 nM (active)
CC(C)C[C@H](NC(=O)[C@H](CCC(=O)O)NC(=O)[C@H](CO)NC(=O)[C@H](CC(=O)O)NC(=O)[C@H](CO)NC(=O)[C@H](CC(=O)O)NC(=O)[C@H](CCC(=O)O)NC(=O)[C@H](CCC(N)=O)NC(=O)[C@H](CO)NC(=O)CN)C(=O)N[C@@H](CCC(=O)O)C(=O)N[C@@H](CCC(N)=O)C(=O)N[C@@H](Cc1ccc(O)cc1)C(=O)N[C@@H](Cc1ccccc1)C(=O)N[C@H](C(=O)N[C@@H](C)C(=O)N[C@@H](CCCNC(N)N)C(=O)N[C@@H](Cc1c[nH]c2ccccc12)C(=O)O)[C@@H](C)O (H-GSQEDSDSELEQYFTA[Orn(CH(NH2)2)]W-OH),Kd,"protein: DAXX N-Terminal Helical Bundle Domain (55-144), PDB entry 2kzu",60000 nM (active)
CCCCC/C=C\C/C=C\CCCCCCCCCC(=O)N[C@@H](CO[C@H]1O[C@H](CO)[C@H](O)[C@H](O)[C@H]1O)[C@H](O)[C@H](O)CCCCCCCCCCCCCC,Kd,"protein: L363, PDB entry 3ubx",25.2 nM (active)
CCCCCC[C@@H](O)[C@H](CCCCCC)C(=O)O,Kd,"protein: Peptidoglycan recognition protein 1, PDB entry 3t2v",103 nM (active)
CC(C)C[C@H](N)C(=O)N[C@@H](Cc1ccc(O)cc1)C(=O)N[C@@H](CC1CCCCC1)C(=O)N[C@@H](CC1CCCCC1)C(=O)N1CCC[C@H]1C(=O)N[C@@H](CCCNC(N)N)C(=O)N1CCC[C@H]1C(=O)N[C@H](C(N)=O)[C@@H](C)O (H-LY[Cha][Cha]P[Orn(CH(NH2)2)]PT-NH2),Kd,"protein: Chaperone protein DnaK, PDB entry 4hy9",80 nM (active)
CC[C@H](C)[C@H](NC(=O)[C@H](CC1CCCCC1)NC(=O)[C@H](Cc1ccc(O)cc1)NC(=O)[C@@H](N)CC(C)C)C(=O)N1CCC[C@H]1C(=O)N[C@@H](CCCNC(N)N)C(=O)N1CCC[C@H]1C(N)=O (H-LY[Cha]IP[Orn(CH(NH2)2)]P-NH2),Kd,"protein: Chaperone protein DnaK, PDB entry 4hyb",350 nM (active)
CC(C)C[C@H](NC(=O)[C@@H](N)CCCCN)C(=O)N[C@@H](Cc1ccc(O)cc1)C(=O)N[C@@H](CC1CCCCC1)C(=O)N[C@@H](CC(C)C)C(=O)N1CCC[C@H]1C(=O)N[C@@H](CCCNC(N)N)C(=O)N1CCC[C@H]1C(=O)N[C@H](C=O)[C@@H](C)O (H-KLY[Cha]LP[Orn(CH(NH2)2)]PT-aldehyde),Kd,"protein: E. coli Chaperone protein dnaK, PDB entry 3dpo",5.5 nM (active)
NC1NC(=O)c2c([nH]c(=S)n2CCO)N1 (configuration not stated),Kd,"protein: 7,8-DIHYDRO-6-HYDROXYMETHYLPTERIN-PYROPHOSPHOKINASE, PDB entry 4ad6",16700 nM (active)
H-INPTGCARSEPKI-OH,Kd,"protein: WD repeat-containing protein 5, WDR5, PDB entry 4erq",75 nM (active)
H-VNPTGCARSEPKMS-OH,Kd,"protein: WD repeat-containing protein 5, WDR5, PDB entry 4ery",54 nM (active)
C[C@H](NC(=O)[C@H](CC(=O)O)NC(=O)[C@H](CCCCN)NC(=O)[C@H](CO)NC(=O)[C@H](C)NC(=O)[C@@H](N)CO)C(=O)O (H-SASKDA-OH),Kd,"protein: Histone-lysine N-methyltransferase SETD7 (Y335F mutant), PDB entry 4j7i",8800 nM (active)
H-KEKSD-OH,Kd,"protein: Coatomer subunit beta', PDB entry 4j77",3400 nM (active)
NC(N)=N/C=C/C[C@H](N[C@H](CCC(=O)O)C(=O)O)C(=O)O,Kd,"protein: Nopaline-binding periplasmic protein NocT WT, PDB entry 4pox",3700 nM (active)
CC(C)(C)c1cccc(C2C=CC=NC2=O)c1 (configuration not stated),Kd,"protein: RNA-directed RNA polymerase, PDB entry 4ih7",5800 nM (active)
NC1NC(=O)c2[nH]cc(CN3C[C@H](CO)[C@@H](O)C3)c2N1 (some centres not stated),Kd,"protein: Purine nucleoside phosphorylase (W16Y, W94Y, W178Y, H257W mutation), PDB entry 4ear",0.151 nM (active)
CC1(C)CNC(=[N+]2CCN(c3ncnc4sc(CC(F)(F)F)cc34)CC2)S1,Kd,"protein: Menin (A541T mutation), PDB entry 4gq4",22 nM (active)
CC(C)[C@H](NC(=O)[C@H](CO[P+](O)(O)O)NC(=O)[C@H](CCCCN)NC(=O)[C@H](CCCNC(N)N)NC(=O)[C@H](CCCNC(N)N)NC(=O)[C@H](C)N)C(=O)O,Kd,"protein: 14-3-3 protein sigma, PDB entry 3ux0",550 nM (active)
C[C@H](NC(=O)[C@H](CCCCN)NC(=O)[C@H](CC(=O)O)NC(=O)[C@@H](N)CCCCN)C(=O)N[C@@H](CCCCN)C(=O)N[C@@H](CO[P+](O)(O)O)C(=O)N[C@@H](CS)C(=O)O,Kd,"protein: 14-3-3 PROTEIN ZETA/DELTA, PDB entry 4bg6",69 nM (active)
CC(C)[C@H](NC(=O)[C@H](CO[P+](O)(O)O)NC(=O)[C@H](CCCCN)NC(=O)[C@H](CCCNC(N)N)NC(=O)[C@H](CCCNC(N)N)NC(=O)[C@@H](N)CCCCN)C(=O)O,Kd,"protein: 14-3-3 protein sigma, PDB entry 4fr3",70 nM (active)
